Screening data: PubChem BioAssay, The Scripps Research Institute Molecular Screening Center
FBW7 activator – activators of human E3 ligase FBW7. AlphaScreen FBW7–phospho-cyclin E peptide binding, activator screen. 650,000 compounds, 0.13% hits. normalized activity (activation), % at 26.1 µM; in the data active = normalized activity above about 1.9%;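 also: purified mutant Fbw7 with reduced substrate affinity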
MITF inh – human MITF inhibition, primary screen | O75030 | AlphaScreen MITF homodimerization, bead proximity signal | inhibition, % at 2.6 µM | 650,000 compounds, 0.91% hits | AID 1259374; in the data active = inhibition above about 50%
GPR151 activ – activates the human receptor GPR151; Q8TDV0; PathHunter beta-arrestin GPR151 cells, luminescence; activation, % at 11.2 µM; 650,000 compounds, 1% hits; AID 1508602; in the data active = activation above about 4.9%
Target sequence (Q8TDV0 whole entry, looked up): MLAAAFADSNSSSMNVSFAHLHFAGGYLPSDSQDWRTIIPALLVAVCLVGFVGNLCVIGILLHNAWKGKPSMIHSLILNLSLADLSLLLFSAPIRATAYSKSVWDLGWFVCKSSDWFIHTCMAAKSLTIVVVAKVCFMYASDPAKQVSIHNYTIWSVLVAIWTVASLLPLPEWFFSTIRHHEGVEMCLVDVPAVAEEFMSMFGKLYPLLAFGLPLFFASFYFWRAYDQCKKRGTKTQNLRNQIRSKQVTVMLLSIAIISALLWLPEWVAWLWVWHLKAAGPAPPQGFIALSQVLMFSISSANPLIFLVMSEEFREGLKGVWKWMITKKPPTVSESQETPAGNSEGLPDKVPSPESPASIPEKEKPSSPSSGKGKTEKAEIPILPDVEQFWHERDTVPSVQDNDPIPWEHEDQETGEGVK
TEAD-YAP block – TEAD-YAP interaction inhibition | inhibition, % at 9.12 µM | 640,000 compounds, 1.4% hits | AID 1259422 | HEK-TIYL cells, TEAD-Gal4/YAP UAS-luciferase luminescence; in the data active = inhibition above about 32%
Numbers stand for hits; i = inactive; nt = not tested or not shown. Most compounds without a hit are left out; they make up all but 3.5% or so of the library.

SMILES | FBW7 activator | MITF inh | GPR151 activ | TEAD-YAP block
CN1C(=O)NC(=O)/C(=C/c2ccc(I)o2)C1=O | i | 63.0 | i | i
CC(=O)C1C2c3ccccc3OC1(C)N=c1s/c(=C\c3cccs3)c(=O)n12 (configuration not stated) | i | i | i | i
COC1=CC(=O)O[C@H](/C=C/c2ccc3c(c2)OCO3)C1 | i | i | i | 77.9
Cc1ccc(/C=C2\C(=O)NC(=S)N(c3cccc(F)c3)C2=O)o1 | i | i | i | i
CC(Cc1cncs1)NC1CCN(c2ccc(NC(=O)c3cnccn3)cc2)CC1 (configuration not stated) | i | i | i | i
CC1=CC(=C2C(=O)NC(=S)NC2=O)C=C(C(F)(F)F)N1Cc1ccccc1 | i | i | i | 51.6
CC(C)[C@@H]1NC(=O)[C@H](C)OC(=O)[C@@H](C(C)C)NC(=O)[C@@H](C(C)C)OC(=O)[C@H](C(C)C)NC(=O)[C@H](C)OC(=O)[C@@H](C(C)C)NC(=O)[C@@H](C(C)C)OC(=O)[C@H](C(C)C)NC(=O)[C@H](C)OC(=O)[C@@H](C(C)C)NC(=O)[C@@H](C(C)C)OC1=O | i | i | i | 96.0
CC(=O)CC(O)(c1ccccc1)C(Cl)(Cl)Cl (configuration not stated) | i | i | i | i
CN1CC=C(c2noc(CCC(=O)Nc3cccc(Cl)c3)n2)CC1 | 1.9 | i | i | i
COc1ccc(N2C(=O)NC(=O)/C(=C/c3ccc(Br)o3)C2=O)cc1 | i | 72.6 | i | i
O=C1NC(=O)C(=Cc2ccc(Br)o2)C(=O)N1 | i | 63.0 | i | i
CCn1nc(-c2cccnc2)nc2c(=O)n(C)c(=O)nc1-2 | i | i | i | 76.4
c1ccc2c(N3CCNCC3)cccc2c1 | i | i | i | i
CC[N+](CC)=c1scc(-c2ccc([N+](=O)[O-])cc2)s1 | i | i | i | 48.1
COCC1=C(C(=O)OC)C2(C(=O)N(C(C)=O)c3ccccc32)C(C#N)=C(N)O1 (configuration not stated) | i | i | i | i
O=C(Cc1cccnc1)N1CCCC(N2CCOCC2)C1 (configuration not stated) | i | i | i | i
O=c1c2ccccc2nc(/C=C\c2cccc([N+](=O)[O-])c2)n1-c1ccc(O)cc1 | i | i | i | i
Cc1ccc2c(c1)C1CN(C)CCC1N2C(=O)c1ccc2ccccc2c1 (configuration not stated) | i | i | i | i
CCOc1cc(/C=C(\C)[N+](=O)[O-])ccc1O | i | i | i | i
CCN1CCN(Cc2cccc([N+](=O)[O-])c2)CC1 | i | i | i | i
O=c1[nH]c(=S)[nH]c(O)c1N=Nc1ccc2c(c1)OCCO2 | i | i | i | i
COc1ccc(C(c2c(O)c3ccccc3oc2=O)c2c(O)c3ccccc3oc2=O)cc1 | i | i | i | i
CC1=C(C(=O)OC(C)C)C2(C(=O)Nc3ccc(C)cc32)C(C#N)=C(N)O1 (configuration not stated) | i | i | i | i
COCCNC(=O)CN1C2CCC1CC(O)(c1ccccn1)C2 (configuration not stated) | i | i | i | i
CC[C@@]1(O)C[C@H](O[C@H]2C[C@H](N(C)C)[C@H](O)[C@H](C)O2)c2c(cc3c(c2O)C(=O)c2c(O)cccc2C3=O)[C@H]1C(=O)OC | i | i | i | 50.9
SMILES | FBW7 activator | MITF inh | GPR151 activ | TEAD-YAP block
NC(=O)c1c(N)cc([N+](=O)[O-])cc1[N+](=O)[O-] | i | i | i | i
Cc1cccc(CN2CCCC(C(=O)c3cc(F)ccc3F)C2)n1 (configuration not stated) | i | i | i | i
N#CC(C#N)=Cc1cc(C=C(C#N)C#N)c(O)o1 | i | 83.7 | i | i
COc1ccc(N2C(=O)/C(=C/c3ccc(Br)o3)C(=O)NC2=S)cc1 | i | 60.2 | i | i
O=c1c2ccccc2nc(/C=C\c2ccc(F)cc2)n1-c1ccc(Br)cc1 | i | i | i | i
CC1CCN(Cc2ccc(NC(=O)CCc3nc(C4=CCN(C)CC4)no3)cc2)CC1 | 3.9 | i | i | i
O=C1NC(=S)N(c2cccc(F)c2)C(=O)/C1=C/c1ccc(Br)o1 | i | 83.7 | i | i
CCOc1ccc(N2C(=O)NC(=O)/C(=C\c3ccc(N(C)C)cc3)C2=O)cc1 | i | i | i | i
